According to PubChem BioAssay (EPA / NIEHS):
The source made the active and inactive calls. Rule for the calls: active = hit-call score of the fitted dose curve at least 0.9, where 1 is the maximum; inactive = score below 0.9.

What was measured:
Details in all cases: mRNA level, 48 h; actives raise or lower the signal
[1] = read-out: Peroxisomal acyl-coenzyme A oxidase 1 (ACOX1) gene, ACOX1 (gene 51); assay: LTEA_HepaRG_ACOX1: Life Technologies and Expression Analysis (LTEA) Assay for Peroxisomal acyl-coenzyme A oxidase 1 (ACOX1) gene using HepaRG (AID 2283467)
Outline: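 Differentiated human HepaRG cells were exposed in duplicate for 48 h in serum-free induction medium to eight half-log concentrations up to 100 uM in 0.5% DMSO. ACOX1 mRNA was then quantified by TaqMan qRT-PCR, normalized to ACTB, GAPDH and POLR2A.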

[2] = read-out: Alkaline Phosphatase, Placental (ALPP) gene, ALPP (gene 250); assay: LTEA_HepaRG_ALPP: Life Technologies and Expression Analysis (LTEA) Assay for Alkaline Phosphatase, Placental (ALPP) gene using HepaRG (AID 2283468)
Outline: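 HepaRG cells plated 48 h, then exposed in duplicate for 48 h in serum-free induction medium to 8-point half-log series from 100 uM in 0.5% DMSO. ALPP mRNA by TaqMan qRT-PCR, normalized to ACTB/GAPDH/POLR2A; bidirectional fit versus DMSO.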

[3] = read-out: Bcl-2 (BAD) gene, BAD (gene 572); assay: LTEA_HepaRG_BAD: Life Technologies and Expression Analysis (LTEA) Assay for Bcl-2 (BAD) gene using HepaRG (AID 2283469)
Outline: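 Differentiated human HepaRG cells in serum-free induction medium were exposed in duplicate for 48 h to eight concentrations (top 100 uM, half-log steps, 0.5% DMSO). BAD mRNA was quantified by qRT-PCR normalised to ACTB, GAPDH and POLR2A, with bidirectional fitting versus DMSO.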

[4] = read-out: Bcl-2 (BAX) gene, BAX (gene 581); assay: LTEA_HepaRG_BAX: Life Technologies and Expression Analysis (LTEA) Assay for Bcl-2 (BAX) gene using HepaRG (AID 2283470)
Outline: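 Differentiated HepaRG cells exposed 48 h in serum-free induction medium, eight half-log concentrations from 100 uM, in duplicate, 0.5% DMSO vehicle. BAX mRNA by TaqMan qRT-PCR, normalised to ACTB, GAPDH and POLR2A.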

[5] = read-out: adenosine kinase (ADK) gene, ADK (gene 132); assay: LTEA_HepaRG_ADK: Life Technologies and Expression Analysis (LTEA) Assay for adenosine kinase (ADK) gene using HepaRG (AID 2283471)
Outline: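 Following 48 h exposure of HepaRG cells in 0.5% DMSO (top concentration 100 uM, duplicate wells), ADK mRNA induction or suppression was measured by qRT-PCR, normalised to ACTB/GAPDH/POLR2A, and fitted bidirectionally relative to vehicle.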

[6] = read-out: Alpha-fetoprotein (AFP) gene, AFP (gene 174); assay: LTEA_HepaRG_AFP: Life Technologies and Expression Analysis (LTEA) Assay for Alpha-fetoprotein (AFP) gene using HepaRG (AID 2283472)
Outline: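 Differentiated human HepaRG cells exposed 48 h in serum-free induction medium, 8-point half-log series from 100 uM in 0.5% DMSO, duplicate. AFP mRNA by qRT-PCR, normalized to ACTB, GAPDH, POLR2A; bidirectional fit vs DMSO.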

BCL2L11 (gene 10018) = assay: LTEA_HepaRG_BCL2L11: Life Technologies and Expression Analysis (LTEA) Assay for Bcl-2 (BCL2L11) gene using HepaRG (AID 2283473)
Outline: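 Differentiated human HepaRG cells were exposed 48 h in serum-free induction medium to eight half-log concentrations up to 100 uM in 0.5% DMSO, in duplicate. BCL2L11 mRNA was quantified by TaqMan qRT-PCR, normalized to ACTB, GAPDH and POLR2A; induction or repression fitted versus DMSO.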

[7] = read-out: Apoptosis regulator Bcl-2 (Homo sapiens) (UniProt P10415); assay: LTEA_HepaRG_BCL2: Life Technologies and Expression Analysis (LTEA) Assay for Bcl-2 gene using HepaRG (AID 2283475)
Outline: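 Differentiated human HepaRG cells in serum-free induction medium exposed 48 h, in duplicate, to 8-point half-log series from 100 uM in 0.5% DMSO. BCL2 mRNA by qRT-PCR (TaqMan/Fluidigm), normalized to ACTB, GAPDH, POLR2A; bidirectional fit against DMSO.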

[8] = read-out: Bcl-2 (BID) gene, BID (gene 637); assay: LTEA_HepaRG_BID: Life Technologies and Expression Analysis (LTEA) Assay for Bcl-2 (BID) gene using HepaRG (AID 2283476)
Outline: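 Gene expression by qRT-PCR in HepaRG cells after 48 h exposure, duplicate wells, eight half-log concentrations topping at 100 uM in 0.5% DMSO. Normalized to ACTB, GAPDH, POLR2A; bidirectional fitting relative to DMSO.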

Caspase-3 (Homo sapiens) = Caspase-3 (Homo sapiens) (UniProt P42574); assay: LTEA_HepaRG_CASP3: Life Technologies and Expression Analysis (LTEA) Assay for cysteine-aspartic acid protease (CASP3) using HepaRG (AID 2283477)
Chain of Caspase-3 (Homo sapiens) (P42574 whole entry, looked up): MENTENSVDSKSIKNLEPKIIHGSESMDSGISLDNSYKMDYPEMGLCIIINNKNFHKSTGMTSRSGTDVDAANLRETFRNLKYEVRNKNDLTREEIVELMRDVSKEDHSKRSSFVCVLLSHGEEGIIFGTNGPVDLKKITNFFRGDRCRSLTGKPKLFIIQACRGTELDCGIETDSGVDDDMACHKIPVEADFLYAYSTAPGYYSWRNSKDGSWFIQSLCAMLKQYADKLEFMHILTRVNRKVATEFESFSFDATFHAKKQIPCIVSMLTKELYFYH
Outline: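 Differentiated HepaRG cells, plated 48 h, were treated in duplicate in serum-free induction medium for 48 h with eight half-log concentrations up to 100 uM in 0.5% DMSO. CASP3 mRNA measured by qRT-PCR, normalized to ACTB, GAPDH, POLR2A.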

[9] = read-out: Cytochrome P450 (CYP24A1), CYP24A1 (gene 1591); assay: LTEA_HepaRG_CYP24A1: Life Technologies and Expression Analysis (LTEA) Assay for Cytochrome P450 (CYP24A1) using HepaRG (AID 2283478)
Outline: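 HepaRG cells plated 48 h, then exposed in duplicate in serum-free induction medium for 48 h to 8-point half-log series from 100 uM in 0.5% DMSO. CYP24A1 mRNA by Fluidigm qRT-PCR, normalized to ACTB, GAPDH, POLR2A; bidirectional fit versus DMSO.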

[10] = read-out: Cytochrome P450 (CYP1A2), CYP1A2 (gene 1544); assay: LTEA_HepaRG_CYP1A2: Life Technologies and Expression Analysis (LTEA) Assay for Cytochrome P450 (CYP1A2) using HepaRG (AID 2283479)
Outline: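 Differentiated human HepaRG cells in serum-free induction medium exposed 48 hours in duplicate to 8 half-log concentrations from 100 uM, 0.5% DMSO. CYP1A2 mRNA quantified by qRT-PCR, normalized to ACTB, GAPDH and POLR2A; bidirectional fitting versus DMSO.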

[11] = read-out: cysteine-aspartic acid protease (CASP8), CASP8 (gene 841); assay: LTEA_HepaRG_CASP8: Life Technologies and Expression Analysis (LTEA) Assay for cysteine-aspartic acid protease (CASP8) using HepaRG (AID 2283480)
Outline: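 Differentiated human HepaRG cells, plated 48 h then switched to serum-free induction medium, were exposed in duplicate for 48 h to 8 half-log concentrations up to 100 uM in 0.5% DMSO. CASP8 mRNA was quantified by qRT-PCR, normalized to ACTB/GAPDH/POLR2A.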

[12] = read-out: Cytochrome P450 (CYP2B6), CYP2B6 (gene 1555); assay: LTEA_HepaRG_CYP2B6: Life Technologies and Expression Analysis (LTEA) Assay for Cytochrome P450 (CYP2B6) using HepaRG (AID 2283481)
Outline: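 Differentiated human HepaRG cells in serum-free induction medium, dosed in duplicate for 48 h over 8 half-log concentrations topping at 100 uM (0.5% DMSO). CYP2B6 mRNA measured by TaqMan qRT-PCR, normalized to ACTB, GAPDH, POLR2A; bidirectional fit versus DMSO.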

CYP2C8 (gene 1558) = assay: LTEA_HepaRG_CYP2C8: Life Technologies and Expression Analysis (LTEA) Assay for CYP2C8 using HepaRG (AID 2283483)
Outline: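 Differentiated human HepaRG cells were exposed for 48 h in serum-free induction medium to eight half-log concentrations up to 100 uM in 0.5% DMSO, in duplicate. CYP2C8 mRNA was measured by TaqMan qRT-PCR, normalized to ACTB, GAPDH and POLR2A, and fitted bidirectionally against DMSO.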

CYP2C9 (gene 1559) = assay: LTEA_HepaRG_CYP2C9: Life Technologies and Expression Analysis (LTEA) Assay for CYP2C9 using HepaRG (AID 2283484)
Outline: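 Differentiated human HepaRG cells were exposed 48 h in serum-free induction medium to eight half-log concentrations up to 100 uM in 0.5% DMSO. CYP2C9 mRNA was measured by qRT-PCR, normalized to ACTB, GAPDH and POLR2A, and fitted bidirectionally against DMSO.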

CYP4A11 (gene 1579) = assay: LTEA_HepaRG_CYP4A11: Life Technologies and Expression Analysis (LTEA) Assay for CYP4A11 using HepaRG (AID 2283486)
Outline: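 Differentiated HepaRG cells, 48 h after plating, exposed in duplicate for 48 h to 8 half-log concentrations up to 100 uM in 0.5% DMSO in serum-free induction medium. CYP4A11 mRNA measured by TaqMan qRT-PCR, normalized to ACTB, GAPDH and POLR2A.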

CYP2E1 (gene 1571) = assay: LTEA_HepaRG_CYP2E1: Life Technologies and Expression Analysis (LTEA) Assay for CYP2E1 using HepaRG (AID 2283485)
Outline: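 HepaRG cells, plated 48 h, then exposed 48 h in serum-free induction medium to eight half-log concentrations from 100 uM in 0.5% DMSO, duplicate. CYP2E1 mRNA by qRT-PCR, normalized to ACTB/GAPDH/POLR2A; bidirectional fit versus DMSO.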

[13] = read-out: Cytochrome P450 2C19 (Homo sapiens) (UniProt P33261); assay: LTEA_HepaRG_CYP2C19: Life Technologies and Expression Analysis (LTEA) Assay for CYP2C19 using HepaRG (AID 2283482)
Outline: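 Differentiated HepaRG cells in serum-free induction medium exposed 48 h in duplicate, 8 concentrations from 100 uM by half-log steps in 0.5% DMSO. CYP2C19 mRNA measured by TaqMan qRT-PCR, normalized to ACTB, GAPDH, POLR2A. Bidirectional fit versus DMSO.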

Measured: AC50

Chain of Apoptosis regulator Bcl-2 (Homo sapiens) (P10415 whole entry, looked up): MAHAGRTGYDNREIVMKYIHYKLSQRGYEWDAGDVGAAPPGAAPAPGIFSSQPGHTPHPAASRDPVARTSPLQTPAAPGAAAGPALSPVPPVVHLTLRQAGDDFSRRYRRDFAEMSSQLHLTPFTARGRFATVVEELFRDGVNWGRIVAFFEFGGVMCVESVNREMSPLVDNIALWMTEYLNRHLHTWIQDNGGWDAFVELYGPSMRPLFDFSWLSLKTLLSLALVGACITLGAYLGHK
Chain of Cytochrome P450 2C19 (Homo sapiens) (P33261 whole entry, looked up): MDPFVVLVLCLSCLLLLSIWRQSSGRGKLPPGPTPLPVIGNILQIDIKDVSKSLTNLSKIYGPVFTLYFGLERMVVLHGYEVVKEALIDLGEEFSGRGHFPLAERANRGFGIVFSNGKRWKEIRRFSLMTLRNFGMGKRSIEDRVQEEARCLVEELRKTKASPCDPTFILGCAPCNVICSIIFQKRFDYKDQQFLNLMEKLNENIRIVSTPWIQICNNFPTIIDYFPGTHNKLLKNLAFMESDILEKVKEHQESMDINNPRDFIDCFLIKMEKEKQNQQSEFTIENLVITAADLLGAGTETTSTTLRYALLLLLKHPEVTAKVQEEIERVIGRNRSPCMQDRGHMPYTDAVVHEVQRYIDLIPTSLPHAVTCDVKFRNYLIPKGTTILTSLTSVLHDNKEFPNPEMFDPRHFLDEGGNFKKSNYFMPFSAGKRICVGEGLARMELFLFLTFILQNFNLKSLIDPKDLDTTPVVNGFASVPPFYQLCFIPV

Clc1ccc(Cl)cc1
not listed: CYP2E1 (gene 1571) | [13]
inactive: all other assays above

COS(=O)(=O)OC
active: [10] 31 µM
not listed: CYP2E1 (gene 1571) | [13]
inactive: all other assays above

Cc1ccc(O)c(C)c1
not listed: [13]
inactive: all other assays above

Oc1ccc(Cl)cc1Cl
active: [8] 12.2 µM
not listed: [5] | [13]
inactive: all other assays above

CCOC(=O)C(O)(c1ccc(Cl)cc1)c1ccc(Cl)cc1
active: [10] 66.5 µM | [12] 69.1 µM | CYP2C8 (gene 1558) 21.6 µM | CYP4A11 (gene 1579) 20.4 µM
not listed: CYP2E1 (gene 1571) | [13]
inactive: all other assays above

Clc1ccc(C(c2ccccc2Cl)C(Cl)(Cl)Cl)cc1 (stereo unspecified)
active: [6] 36.3 µM | [12] 0.213 µM | CYP2C8 (gene 1558) 0.794 µM | CYP4A11 (gene 1579) 40.7 µM
not listed: CYP2E1 (gene 1571) | [13]
inactive: all other assays above

Cc1cccc(C)c1N
active: [12] 19.3 µM
not listed: CYP2E1 (gene 1571)
inactive: all other assays above
